Sampled rows, rich in hits. Any-hit rate of the full collection: about 2.6%.
MLLE-PAM2 inh: inhibitors of microRNA-mediated deadenylation, human PABP1 MLLE binding. inhibition, % at 20 µM. GST-MLLE / FITC-PAM2 fluorescence polarization. AID 588489. 360,000 compounds, 0.36% hits; in the data active = inhibition above about 35%, passing the limit was not always enough;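 also: plate controls were DMSO wells with GST-MLLE for no effect and wells lacking GST-MLLE protein for full effect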
eIF4H FP inh: inhibitors of RNA binding by human eIF4H; inhibition, % at 35 µM; eIF4H fluorescence polarization binding assay; 290,000 compounds, 0.94% hits; AID 2012;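 also: calls also rest on retests at 20 µM and on dose response follow-up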
PHOSPHO1 block: inhibitors of human PHOSPHO1 phosphatase. inhibition, % at 13.3 µM. Q8TCT1. AID 1565. recombinant PHOSPHO1, absorbance phosphatase assay. 290,000 compounds, 1.1% hits; in the data active = inhibition above about 60%
A3G deaminase: blocks human APOBEC3G single-stranded DNA deamination. inhibition, % at 20 µM. 330,000 compounds, 0.28% hits. Q9HC16. recombinant A3G, ssDNA deamination FAM/TAMRA fluorescence;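 active = inhibition of at least 40% at 20 µM, with no more than 30% in the related APOBEC3A deaminase screen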;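 also: plate controls were DMSO wells with A3G for no effect and wells lacking A3G enzyme for full effect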
Target sequence (Q9HC16 whole entry, looked up): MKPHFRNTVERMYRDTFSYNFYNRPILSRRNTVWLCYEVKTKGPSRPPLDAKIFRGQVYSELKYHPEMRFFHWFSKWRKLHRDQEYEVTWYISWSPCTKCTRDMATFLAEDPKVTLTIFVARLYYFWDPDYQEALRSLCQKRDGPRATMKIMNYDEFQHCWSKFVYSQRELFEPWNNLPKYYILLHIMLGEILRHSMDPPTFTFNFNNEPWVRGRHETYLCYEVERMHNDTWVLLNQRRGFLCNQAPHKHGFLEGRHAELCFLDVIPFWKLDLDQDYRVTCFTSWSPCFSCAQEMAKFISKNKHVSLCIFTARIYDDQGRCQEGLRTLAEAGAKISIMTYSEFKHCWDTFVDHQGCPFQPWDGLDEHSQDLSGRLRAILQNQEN
PABP FP inh: PABP-poly(A) binding inhibition | P11940 | PABP-poly(A) RNA binding, fluorescence polarization | calls only at 35 µM | 290,000 compounds, 1% hits | AID 2014;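 also: calls also rest on retests at 20 µM and on dose response follow-up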
A3A deaminase: blocks human APOBEC3A ssDNA deamination; recombinant A3A, FAM/TAMRA ssDNA deamination fluorescence; inhibition, % at 20 µM; 330,000 compounds, 0.41% hits; P31941;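 active = at least 40% inhibition at 20 µM here, with at most 30% in a related deaminase screen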;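 also: plate controls were A3A with DMSO for no effect and wells lacking A3A enzyme for full effect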
Target sequence (P31941 whole entry, looked up): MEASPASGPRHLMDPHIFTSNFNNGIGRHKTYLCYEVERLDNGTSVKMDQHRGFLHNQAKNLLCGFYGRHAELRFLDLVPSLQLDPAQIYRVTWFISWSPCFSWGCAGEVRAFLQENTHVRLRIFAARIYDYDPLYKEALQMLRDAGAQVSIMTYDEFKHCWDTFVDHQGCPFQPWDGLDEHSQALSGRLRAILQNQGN
A3A conf: confirmation of human APOBEC3A DNA deaminase inhibitors; shares compounds with A3A deaminase; recombinant A3A, ssDNA deaminase UDG fluorescence assay; inhibition, % at 20 µM; 1,400 compounds, 63% hits;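 active = inhibition reaching a set limit, 80% of the first screen's cutoff, at 20 µM in any replicate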;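 also: plate controls were DMSO wells with A3A for no effect and wells lacking A3A enzyme for full effect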
UDG A3A counter: inhibits UDG, flagging false APOBEC3A inhibitors; shares compounds with A3A deaminase; UDG counterscreen, FAM/TAMRA uracil oligo fluorescence; inhibition, % at 20 µM; 1,000 tested, under 10 active
* marks the source's active call; other numbers are inactive results; i = inactive; ? = inconclusive; . = no result given; + = active, no number. Unless noted, no rule for the calls is given here.

SMILES | MLLE-PAM2 inh | eIF4H FP inh | PHOSPHO1 block | A3G deaminase | PABP FP inh | A3A deaminase | A3A conf | UDG A3A counter
COC(=O)C1=NN(c2ccccc2)C2(S1)SC(C(C)=O)=C(C)N2c1ccccc1 (stereo not given) | 11 | -6 | 12 | -2 | i | -3 | . | .
CCc1oc(C(=O)O)cc1CN(CC)CC | 0 | 0 | -2 | 1 | i | 1 | . | .
N#Cc1ccc(CN2CCN(C(=O)Cn3nc(C(N)=O)c4ccccc4c3=O)CC2)cc1 | -65 | -4 | 16 | 6 | i | 58* | 25 | .
O=C(Cc1ccc(Cl)cc1)Nc1ccccc1C(=O)N1CCCCC1 | -7 | -5 | . | 3 | i | 5 | . | .
COC(=O)c1ccc2ccn(CC(=O)NC(C)C)c2c1 | -111 | -10 | 12 | 13 | i | 74* | 70* | -2
COc1ccccc1C(=O)Nc1nnc(-c2ccco2)s1 | -3 | 35 | 38 | -6 | i | -6 | . | .
Cc1ccccc1C(=O)Nc1nnc(-c2ccco2)s1 | 10 | -1 | 17 | -8 | i | 10 | . | .
CCN(CC)S(=O)(=O)c1ccc(OC)c(NC(=O)Cc2cccs2)c1 | 1 | 62 | 55 | 16 | i | 43* | 25 | .
CCN(CC)c1ccc2nc3ccccc3[n+](CC)c2c1 | -113 | 39 | -100 | 23 | + | 79* | 82* | 3
Cc1ccc2nc(N3CCCCC3)c(C=O)c(=O)n2c1 | . | -3 | 28 | -15 | i | -1 | . | .
CCC(Oc1ccccc1OC)C(=O)Nc1ccc2c(c1)OCCO2 (stereo not given) | -97 | 7 | 4 | . | i | . | 57* | .
CCn1c(O)c(C2=c3ccccc3=NC2=O)c2cc(Br)ccc21 | . | 0 | 51 | -6 | i | -1 | . | .
Cc1nn(-c2ccccc2)c2nc(-c3ccco3)cc(C(=O)O)c12 | 6 | 88* | -4 | 21 | + | 67* | 48* | -1
CC(C)c1ccc(-n2cccc2/C=C2/C(=N)N3C=CSC3=NC2=O)cc1 | -34 | 0 | -5 | -3 | i | -2 | . | .
Cc1c(Cl)cccc1NC(=O)CC1Oc2ccccc2NC1=O (stereo not given) | -8 | 2 | . | -7 | i | -1 | . | .
CCOC(=O)C1=C(C)N=c2s/c(=C/c3ccccc3)c(=O)n2C1c1ccc(OC)c(OC)c1 (stereo not given) | -22 | -2 | -13 | -5 | i | -2 | . | .
COc1ccc(CCn2c(=N)c(C(=O)NCc3ccco3)cc3c(=O)n4ccccc4nc32)cc1OC | -2 | . | . | . | . | . | . | .
Fc1ccc(Nc2ncnc3sc4c(c23)CCC4)cc1 | 21 | -9 | 6 | -5 | i | 61* | 0 | 2
COCCN1CCN(C(=O)c2ccc3nc(Cc4ccc(OC)c(OC)c4)oc3c2)CC1 | 8 | 4 | 23 | -3 | i | 0 | . | .
Cc1noc(C)c1NC(=O)N(C)C[C@H]1Oc2ccc(NC(=O)NC3CCCCC3)cc2C(=O)N([C@H](C)CO)C[C@@H]1C | 1 | . | . | 6 | . | 1 | . | .
COc1ccc(Cl)cc1C(=O)NNC(=O)c1csc(N2CCOCC2)n1 | -7 | . | . | -6 | . | 41* | -4 | 3
COc1ccc(CNS(=O)(=O)CCNC(=O)c2ccc(OC)cc2)cc1 | 13 | . | . | -6 | . | 2 | . | .
Cc1cccn2c(=O)c(/C=C(\C#N)C(=O)NCc3ccco3)c(N3CCOCC3)nc12 | -3 | 7 | 19 | -1 | i | 2 | . | .
Cc1ccc2c(c1)C1CN(C)CCC1N2C(=O)COc1ccc(N(C)C(=O)C(C)(C)C)cc1 (stereo not given) | -3 | -5 | 23 | 1 | i | 9 | . | .
O=C(NC1CCCCCC1)C1CCN(C(=O)c2cccc(Cl)c2)CC1 | -12 | -2 | -2 | 2 | i | 1 | . | .
SMILES | MLLE-PAM2 inh | eIF4H FP inh | PHOSPHO1 block | A3G deaminase | PABP FP inh | A3A deaminase | A3A conf | UDG A3A counter
Cn1c(=O)c(C(=O)COC(=O)c2cc(-c3ccco3)nc3ccccc23)c(N)n(CC2CC2)c1=O | . | 54 | -23 | 28 | i | 47* | 32* | .
CN(C)/C=C(/C(=O)c1ccc(Cl)cc1)S(C)(=O)=O | 12 | 6 | 16 | 5 | i | 43* | 1 | .
Cc1ccc2ncccc2c1NS(=O)(=O)c1ccccc1 | -111 | 8 | 98* | 27 | i | 43* | 13 | .
CCOC(=O)CSc1nc2c(c(=O)[nH]c(=O)n2C)n1CCc1ccccc1 | -3 | -10 | -14 | -2 | i | -2 | . | .
Cc1ccccc1/C=C/c1cccc[n+]1C | -124 | . | -137 | 15 | . | 84* | 69* | -3
N#C/C(=C\c1cccnc1)C(=O)Nc1ccc(O)cc1F | 7 | 5 | 11 | -6 | i | -5 | . | .
O=[N+]([O-])c1ccccc1Oc1ccc(S(=O)(=O)N2CCOCC2)cc1 | -4 | . | . | -7 | . | -4 | . | .
O=C(CN1CCOCC1)N/N=C/c1ccc(-c2ccc(C(=O)O)cc2)o1 | -132 | 25 | -112 | 17 | + | 43* | 85* | 6
O=C(O)C1(c2ccccc2)CCN(S(=O)(=O)c2ccc(Cl)cc2)CC1 | 12 | 8 | 14 | 0 | i | 2 | . | .
O=C1c2cccc3cc([N+](=O)[O-])cc(c23)C(=O)N1CCN1CCCC1 | 50* | 81 | 27 | 29 | i | 41* | 26 | .
CCc1ccc([C@@H]2CC=C(C(=O)O)[C@H](c3cccc(Cl)c3)N2S(=O)(=O)c2ccc(C)cc2)cc1 | -8 | . | . | -8 | . | -1 | . | .
Cc1ccc(S(=O)(=O)/C(C#N)=C/c2c(N3CCOCC3)nc3c(C)cccn3c2=O)cc1 | 0 | ? | -1 | -5 | ? | -2 | . | .
Cc1ccc(C)c(-n2c(-c3cccnc3)n[nH]c2=S)c1 | -18 | -2 | 13 | 21 | i | -2 | . | .
CCOc1ccc(CN2C(=O)c3ccccc3C2=O)cc1C(=O)NC1CC(C)(C)NC(C)(C)C1 | -92 | . | . | 9 | . | 45* | 64* | -3
N=c1c(S(=O)(=O)c2ccc(Br)cc2)cc2c(=O)n3ccccc3nc2n1Cc1ccccc1 | 70 | 39 | 24 | -1 | i | -2 | . | .
CC1CCCN(CC(=O)Nc2ccc(S(=O)(=O)N3CCCC3)cc2)C1 (stereo not given) | 7 | -1 | 51 | 0 | i | -5 | . | .
CC1(CC(=O)N/N=C/c2cc([N+](=O)[O-])c(O)cc2O)OCCO1 | 19 | 28 | -32 | 21 | i | 48* | 49* | 5
CO[C@@]1(NC(=O)C2SC(=C(C(N)=O)C(=O)O)S2)C(=O)N2C(C(=O)O)=C(CSc3nnnn3C)CS[C@@H]21 (stereo not given in full) | 14 | . | . | 3 | . | 50* | 43* | 0
CC1(C)CC(N2CCCC2)=CC(=[N+]2CCCC2)C1 | -155 | -2 | 6 | 22 | i | 66* | 72* | 2
O=C(C1CCC1)N1CCN(S(=O)(=O)c2ccc(F)cc2)CC1 | -108 | . | . | 17 | . | 46* | -1 | .

Screens (PubChem)
